Screens from PubChem.
Rab9 promoter act: Rab9 promoter activation. Huh7 Rab9 promoter-luciferase reporter, luminescence, 24 h. Potency, µM (titrated, usually from 9.22 µM), inactives show at the top dose activation, negative = inhibition, actives largely listed as activators. 320,000 tested, 2.8% active. AID 485297; further: % of control where 0% means no effect; nearly all actives have a fitted effect of over 60% in size
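Measured in stably transfected Huh7 cells bearing a Rab9 promoter–luciferase construct: 24 h compound treatment at 37 °C, followed by luminescence detection.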
SMN2 splice enh: increases expression of the SMN2 splice variant; Potency, µM (highest dose often 46.1 µM), without a hit: at the top dose activity change, positive = activation, hits mostly activators; 210,000 tested, 2.8% active; HEK293 SMN2-luciferase splicing reporter, luminescence, 30-36 h; further: % of control where 0% means no effect; nearly all actives have a fitted effect of over 55% in size
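qHTS luciferase splicing reporter: luminescence rises when SMN2 exon 7 is included in transfected HEK293 cells. Compound exposure lasted 30-36 h at 37C, with 4.5 mM final sodium butyrate as control, followed by a ONE-Glo read.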
NPC1 promoter act: NPC1 promoter activation | AID 485313 | Potency, µM (doses to about 9.22 µM), for the others: at the highest dose activation, hits mostly activators | 320,000 tested, 2.4% active | Huh7 NPC1 promoter luciferase reporter, 24 h; further: % of control where 0% means no effect; nearly all actives have a fitted effect of over 60% in size
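Luminescence read-out of NPC1 promoter-driven luciferase in stably transfected Huh7 cells; compounds delivered in DMSO and left 24 h at 37C, 5% CO2, qHTS titration format.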
ELG1 genotox: inducers of genotoxicity in HEK293T ELG1-luciferase cells. HEK293T ELG1-luciferase reporter, luminescence, 16 h. Potency, µM (series often up to 46 µM), inactives show at the highest dose activity change, positive = activation, actives largely listed as activators. 330,000 tested, 1.3% active. AID 504466; further: % of control where 0% means no effect; nearly all actives have a fitted effect of over 60% in size
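Luminescence read-out: rising ELG1-luciferase signal, reflecting elevated ELG1 protein under genetic stress, flags genotoxic compounds. Cells were treated for 16 hr at 37 °C before ONE-Glo detection.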
KinaseGlo FLuc: Kinase-Glo luciferase inhibition (counter-screen); Q27757; Kinase-Glo luciferase, ATP luminescence, 8 min; Potency, µM (highest dose often 38.3 µM), for the others: at the highest dose activity change, negative = inhibition, actives largely listed as inhibitors; 200,000 tested, 0.28% active; further: on the % scale 0 is the no-effect control and ±100 the full control effect; nearly all actives have a fitted effect of over 60% in size
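Kinase-Glo luciferase light output from ATP and luciferin was measured with 10 uM ATP, within the enzyme's linear range. Buffer: 50 mM imidazole pH 7.2, 50 mM KCl, 7 mM MgCl2, 0.01% Tween 20, 0.05% BSA; luminescence read after 8 min at ambient temperature.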
FLuc modulator: inhibits or activates purified firefly luciferase, miR-21 counter-screen; P08659; purified FLuc, Km substrates, luminescence inhibition; Potency, µM (highest dose often 57.5 µM), for inactives: top-dose activity change, negative = inhibition, hits mostly inhibitors; 360,000 tested, 6.9% active;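 further: plate controls were vehicle for no effect and reference inhibitor for full effect; nearly all actives have a fitted effect of over 55% in size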
Target sequence (P08659 whole entry, looked up): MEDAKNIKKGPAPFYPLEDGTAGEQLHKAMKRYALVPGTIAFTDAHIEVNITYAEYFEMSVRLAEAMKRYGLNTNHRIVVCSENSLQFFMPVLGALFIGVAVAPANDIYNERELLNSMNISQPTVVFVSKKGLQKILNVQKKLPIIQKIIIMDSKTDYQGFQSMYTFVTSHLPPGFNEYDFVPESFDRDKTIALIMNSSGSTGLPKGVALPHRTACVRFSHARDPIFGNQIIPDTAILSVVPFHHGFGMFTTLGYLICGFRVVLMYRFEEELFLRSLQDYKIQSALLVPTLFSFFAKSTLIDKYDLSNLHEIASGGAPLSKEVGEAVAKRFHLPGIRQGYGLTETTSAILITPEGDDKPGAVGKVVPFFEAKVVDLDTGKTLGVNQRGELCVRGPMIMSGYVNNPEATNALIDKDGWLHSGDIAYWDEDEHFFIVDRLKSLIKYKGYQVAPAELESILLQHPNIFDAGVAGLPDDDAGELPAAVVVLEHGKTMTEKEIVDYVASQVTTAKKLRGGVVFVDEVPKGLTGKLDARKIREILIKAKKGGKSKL
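Purified P. pyralis luciferase (10nM final) with 10uM D-luciferin and 10uM ATP (Km levels) in 50mM Tris acetate pH 7.5, 10mM Mg acetate, 0.01% Tween-20, 0.05% BSA; qHTS 6-point titration, ~60 µM downward; luminescence read.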
Active calls of the source: *; ? = inconclusive; . = not tested or not shown; [ ] = another dose, or the depositor's remark. Hits are enriched below; roughly 7.3% of the tested compounds scored in any of these assays. The call rests on the fitted dose curve; in most records, active means well fitted curve in the direction sought with a large enough effect; inconclusive means small, poorly fitted or top-dose-only effect, or another doubt; inactive means no such curve, though single readings can be large; an effect the other way counts as inactive or inconclusive. Potency means the concentration at half of the fitted maximal effect.

SMILES | Rab9 promoter act | SMN2 splice enh | NPC1 promoter act | ELG1 genotox | KinaseGlo FLuc | FLuc modulator
Cc1nn(Cc2c(F)c(F)c(F)c(F)c2F)c(C)c1NC(=O)c1cccc(COc2ccccc2Cl)c1 | 0.355µM* | 10µM* | 0.501µM* | ? | -2.2% | 6.01µM*
O=C(N/N=C1\CCCc2ccccc21)c1ccc([N+](=O)[O-])cc1 | 3.55µM* | 14.1µM* | ? | ? | 3.0% | 6.01µM*
CC1CCN(C(=O)Cn2c(=O)n(CCCCCC(=O)NCc3ccccc3Cl)c(=O)c3sccc32)CC1 | . | 2.8% | . | . | . | -0.9%
COc1ccc(NC(=O)c2cc3c(=O)n(Cc4ccco4)ccc3nc2C)c(OC)c1 | . | . | . | . | . | -5.7%
CCn1c(C)nc2cc(C(=O)NNC(=O)Nc3ccc(Cl)cc3)ccc21 | 1.41µM* | 3.3% | ? | -2.9% | -2.5% | -3.0%
O=C(c1cc(COc2ccc(F)cc2Cl)on1)N1C[C@H]2CC[C@H]1C2 | 2.82µM* | . | ? | ? | . | 13.5µM*
CSc1nc(O)c(N=Nc2ccc(F)cc2F)c(=O)[nH]1 | 25.9%[1.84 µM] | . | ? | ? | . | 0.849µM*
C(=N\NC1=Nc2cccc3cccc1c23)/c1cccnc1 | 2.51µM* | 11.2µM* | 3.55µM* | ? | -1.0% | 4.78µM*
CCCCN(CC)CCCNC(=O)C1CCN(c2nc3ccc(CC)cc3s2)CC1 | . | -52.3% | . | . | . | 19µM*
CC(=O)Oc1ccc(/C=C2/SC(=S)N(Cc3ccccc3)C2=O)cc1 | -1.2% | . | 0.8% | -2.6% | . | -14.0%
COc1ccc(C2CN=NC23CCc2ccccc2C3=O)cc1 (configuration not stated) | 1.2% | . | -3.4% | 1.8% | . | 16.9µM*
NC(=NC(=O)c1ccc(OC(F)(F)F)cc1)c1ccc(C(F)(F)F)cn1 | -12.2% | . | -2.7% | -2.9% | . | 0.8%
COc1ccc2c(c1)CCC/C2=N/OC(=O)c1ccccc1OC | 0.6% | -16.6% | -5.8% | -1.7% | -2.3% | 13.5µM*
N#CCCCS(=O)(=O)c1nnnn1-c1ccc(F)cc1Br | . | 1.1% | . | . | 2.3% | .
Cc1cccc(/N=C/c2c(O)c3ccccc3oc2=O)n1 | 2.3% | 37.1% | -1.3% | 6.8% | ? | 5.36µM*
O=C(Nc1ccccc1)c1cc2ccc3ccccc3c2s1 | ? | . | ? | ? | . | 5.36µM*
COc1cccc(C2C(C(=O)Nc3ccccc3)=C(C)Nc3nnnn32)c1OC (configuration not stated) | . | . | . | . | . | 1.2%
COC(=O)C1=C(C(=O)OC)[C@@H]2N(Cc3ccccc3)c3ccccc3[C@@]23C[C@@H](C(=O)OC)N(C(=O)c2ccco2)C3=N1 | . | -3.3%[9.22 µM] | . | . | 0.6%[7.66 µM] | .
Cc1cc(N2CCN(C)CC2)n2nc(-c3ccc(Cl)cc3)nc2n1 | -6.1% | -11.1%[9.22 µM] | 0.5% | 5.4% | 0.4%[7.66 µM] | -18.5%
Cc1cccc(N2C(=O)C(CC(=O)Nc3cccc(F)c3)N(Cc3cccs3)C2=O)c1 (configuration not stated) | . | . | . | . | . | -2.9%
O=C(NNC(=O)c1ccc(Br)o1)c1ccc(NC(=O)c2ccccc2)cc1 | -4.3% | -4.9% | -2.6% | 4.9% | 0.8% | 5.9%
CC(=O)Nc1ccc(-c2csc(NNC(=O)c3ccc(C)cc3)n2)cc1 | -2.5% | -16.5% | -3.9% | -5.6% | 0.1% | 1.7%
Cc1c(C(=O)N(C)c2cccc(C(F)(F)F)c2)sc2nc3n(c(=O)c12)CCCCC3 | . | . | . | . | . | 13.5µM*
CCN(C(=O)Cn1ncc2c1-c1cc(C)ccc1OC2)c1cc(Cl)ccc1OC | . | -15.7% | . | . | . | -11.8%
CC1CCN(c2cc3c(cc2F)c(=O)c(S(=O)(=O)c2ccc(Cl)cc2)cn3C)CC1 | . | . | . | . | . | -5.5%
COc1ccc(C(=O)N2CCN(C(=O)COc3ccc(Br)cc3)CC2)cc1OC | . | 5.4% | . | . | . | 16.9µM*
COCCc1nn2c(=O)cc(COC(=O)c3ccc(C(C)(C)C)cc3)nc2s1 | . | . | . | . | . | -12.9%
CCc1ccccc1NC(=O)Cn1c(=O)n(-c2ccc(C)cc2)c(=O)c2cc(OC)c(OC)cc21 | . | 13.4% | . | . | . | 8.1%
